Data reported in PubChem BioAssay AID588591 (National Center for Advancing Translational Sciences (NCATS), 2011).
Among all 390,000 compounds or so, about 4,700 (1.2%) were called active. A call without a number means that no potency is given here. Not shown: some 4% with an inconclusive outcome. Calls follow the shape of the dose curve; as a rule, active = well fitted inhibition curve with a large enough effect; inconclusive = small, poorly fitted or top-dose-only effect, or another doubt; inactive = no such curve, though single readings can be large or run the other way. Only a selection was taken, and actives are over-represented in it overall.

biological target: DNA polymerase eta (Homo sapiens) (UniProt Q9Y253); assay: qHTS for Inhibitors of Polymerase Eta; conditions: recombinant Pol eta, fluorescent DNA replication assay; series mostly up to 114 µM
From the text: The Y-family of DNA polymerases, such as Pol eta, are specifically involved in DNA repair. Pol eta copies undamaged DNA with a lower fidelity than other DNA-directed polymerases. However, it accurately replicates UV-damaged DNA; when thymine dimers are present, this polymerase inserts the complementary nucleotides in the newly synthesized DNA, thereby bypassing the lesion and suppressing the mutagenic effect of UV-induced DNA damage. […] Thus, while pol eta's (and most likely iota's) normal function is to protect humans against the deleterious consequences of DNA damage, under certain conditions they can have deleterious effects on human health. As a consequence, we propose to utilize a high throughput replication assay to identify small molecule inhibitors of pol eta. In a collaboration between the National Institute of Child Health & Human Development (NICHD) and NIH Chemical Genomics Center, a high-throughput, fluorescent screen was developed to screen the NIH Molecular Libraries Small Molecule Repository (MLSMR). This screen is used to identify inhibitors of pol eta. NIH Chemical Genomics Center [NCGC] NIH Molecular Libraries Probe Centers Network [MLPCN] MLPCN Grant: MH090825 Assay Submitter (PI): Roger Woodgate, NICHD)
Three microliters of reagents (buffer in column 3 and 4 as negative control and 10 nM Pol eta in columns 1, 2, and 5-48) were dispensed into a 1,536-well black solid-bottomed plate. Compounds (23 nL) were transferred via Kalypsys pin tool equipped with 1536-pin array. The plates were then incubated for 15 min at room temperature, and 1 µL substrate (50 nM final concentration) was added to start the reaction and kinetically read twice at 0 min and 10 min on the Viewlux reader
Potency is read from the fitted curve at half-maximal effect.

Sequence of DNA polymerase eta (Homo sapiens) (Q9Y253 whole entry, looked up): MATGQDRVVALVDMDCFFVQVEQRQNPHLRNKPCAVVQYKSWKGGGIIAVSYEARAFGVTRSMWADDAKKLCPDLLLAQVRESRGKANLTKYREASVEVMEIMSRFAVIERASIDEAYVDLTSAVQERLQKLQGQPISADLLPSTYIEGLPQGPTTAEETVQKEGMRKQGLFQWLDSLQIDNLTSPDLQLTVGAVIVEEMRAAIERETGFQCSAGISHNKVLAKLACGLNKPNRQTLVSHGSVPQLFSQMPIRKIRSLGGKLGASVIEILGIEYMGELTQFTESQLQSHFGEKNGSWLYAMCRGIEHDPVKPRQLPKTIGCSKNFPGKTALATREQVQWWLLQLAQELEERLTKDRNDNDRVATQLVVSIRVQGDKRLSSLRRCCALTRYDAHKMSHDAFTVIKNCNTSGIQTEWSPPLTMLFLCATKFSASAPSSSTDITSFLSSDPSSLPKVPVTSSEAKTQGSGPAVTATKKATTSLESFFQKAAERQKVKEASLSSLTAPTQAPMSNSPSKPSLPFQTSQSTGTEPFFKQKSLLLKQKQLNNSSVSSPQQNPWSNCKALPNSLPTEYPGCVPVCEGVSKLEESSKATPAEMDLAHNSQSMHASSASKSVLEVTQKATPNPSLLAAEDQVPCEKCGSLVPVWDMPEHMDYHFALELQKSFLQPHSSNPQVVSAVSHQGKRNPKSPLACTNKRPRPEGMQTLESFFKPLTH

Structure (SMILES) | Potency
O=C(CN1c2ccccc2S(=O)(=O)c2ccccc21)Nc1cccc(C(F)(F)F)c1 | inactive
COc1ccc(S(=O)(=O)NC(C)c2ccccc2)cc1C(=O)N1CCCCC1 (configuration not stated) | inactive
O=C(O)CN1c2cccc3cccc(c23)S1(=O)=O | 28.2 µM (active)
CS(=O)(=O)C1=NN2C(=N)/C(=C\c3ccc(OCCOc4ccccc4)cc3)C(=O)N=C2S1 | 44.7 µM (active)
Cc1ccc(-c2nnc(SCC(=O)NCc3ccccc3)nc2-c2ccc(C)cc2)cc1 | inactive
Cc1ccc(-c2ccc(/C=C(\C#N)C(N)=S)o2)c([N+](=O)[O-])c1 | inactive
O=C(Nc1nnc(S(=O)(=O)N2CCOCC2)s1)c1cccc(Br)c1 | inactive
CCCOc1cccc(C(=O)Nc2cccc(NC(=O)c3ccc(C(C)(C)C)cc3)c2)c1 | inactive
CCC(=O)N1CCc2cc(Br)cc(S(=O)(=O)CCC(=O)N3CCN(c4ccc(F)cc4)CC3)c21 | inactive
COc1cc(CCC(=O)OCC(=O)Nc2cccc(S(N)(=O)=O)c2)cc(OC)c1OC | inactive
CCCN(C(=O)Cn1ncc2c([nH]c3ccc(C)cc32)c1=O)c1ccccc1C | inactive
CS(=O)(=O)c1ccc2c(c1)SC1=NC(=O)/C(=C/c3ccco3)C(=N)N12 | 3.16 µM (active)
COc1ccc(NC(=O)CCN2CCN(CCO)CC2)cc1 | inactive
CCc1nnc(NC(=O)Cc2cccs2)s1 | 35.5 µM (active)
CC(NC(=O)CCc1cn(Cc2ccccc2Cl)c2ccccc12)c1ccccc1 (configuration not stated) | inactive
Cc1c(C(=O)N(C)C)sc2c1c(=O)n(-c1ccc(F)cc1)c(=O)n2CC(=O)N(C)c1ccccc1 | inactive
CC(CNC(=O)c1nnc(Cc2cccc(F)c2)o1)c1ccccc1 (configuration not stated) | inactive
CCCS(=O)(=O)c1ncc(Cl)c(C(=O)Nc2scc(-c3ccccc3)c2C(=O)OCC)n1 | inactive
CC(NC(=O)COC(=O)c1ccc(Cl)cc1O)c1ccc(F)cc1 (configuration not stated) | inactive
Cc1ccc(Cc2cnc(N)s2)o1 | 79.4 µM (active)
CC(=O)N1CCc2cc(Br)cc(S(=O)(=O)CCC(=O)NCCc3ccc(Cl)cc3)c21 | inactive
O=C(N/N=C/c1ccc(OCC2COCCO2)cc1)c1ccc(Br)cc1 (configuration not stated) | inactive
COc1ccc(CCNC(=O)c2cnc3sc(N4CCCCCC4)nn3c2=O)cc1OC | inactive
COc1ccc(CNC(=O)CCC(=O)Nc2nnc(C(C)C)s2)cc1 | inactive
CCSC1=C(C#N)C(=O)n2c1cc1c2CCCC1 | 12.6 µM (active)

Structure (SMILES) | Potency
O=C(CSc1oc(-c2ccccc2)nc1S(=O)(=O)c1ccc(Br)cc1)NC1CCCCC1 | inactive
CCc1cccc(NC(=O)CN(C)S(=O)(=O)c2ccc3[nH]c4c(c3c2)CCCC4)c1 | inactive
CN1CCN(C(=O)Cn2c(C(F)(F)F)nc3ccccc32)CC1 | inactive
Cc1oc2c(c1C(=O)Nc1ccc(F)c(F)c1)C1=NCCN1C=N2 | inactive
COc1ccc(OC)c(NC(=O)CN2CCCN(Cc3cc(C)ccc3C)S2(=O)=O)c1 | inactive
CCOc1ccccc1C(=O)Nc1ccc(S(=O)(=O)N2CCCCC2c2cccnc2)cc1 (configuration not stated) | inactive
COc1ccc(N2C(=O)CC(Nc3ccc(F)cc3)C2=O)c([N+](=O)[O-])c1 (configuration not stated) | inactive
O=C(CN1CCN(S(=O)(=O)/C=C/c2ccccc2)CC1)NC(=O)NCc1ccco1 | 79.4 µM (active)
O=C(COC(=O)c1ccc(F)cc1F)Nc1ncccn1 | 22.4 µM (active)
CCN(CC(=O)NCc1cccs1)C(=O)c1cccc(S(=O)(=O)Nc2ccccc2OC)c1 | inactive
Cc1ccccc1NC(=O)Cn1c(=O)n(CCc2ccccc2)c(=O)c2ccccc21 | inactive
C=CC1(C)CC(=O)C2(O)C(C)(O1)C(OC(C)=O)C(O)C1C(C)(C)CCC(O)C12C (configuration not stated) | inactive
CCCN(CCC)C(=O)C(Cc1ccccc1)NS(=O)(=O)c1ccc2c(c1)c(=O)n(C)c(=O)n2C (configuration not stated) | inactive
CCSc1ncnc2c(C#N)c3n(c12)CCCCC3 | inactive
Cc1cc(C(=O)CC#N)c(C)n1-c1c(C)n(C)n(-c2ccccc2)c1=O | inactive
COc1ccccc1Nc1c2c(nc3ccc(NC(=O)/C=C/c4cc(OC)c(OC)c(OC)c4)cc13)CCCC2 | inactive
COc1ccccc1CNC(=O)c1ccc(NC(=O)N2CC(C)Sc3ccccc32)cc1 (configuration not stated) | inactive
CCC(=O)N1c2ccccc2CC1C(=O)N1CCN(c2ccccc2F)CC1 (configuration not stated) | inactive
CCOC(=O)Cc1csc(SCc2cc(=O)oc3cc(O)ccc23)n1 | inactive
Cc1ccc(Cl)cc1NC(=O)COC(=O)C1CCCCC1 | inactive
Cc1nc2nc(SCC(=O)NCc3ccco3)nn2c(C)c1Cc1ccccc1 | 44.7 µM (active)
COc1ccc(OCCCC(=O)Nc2nnc(C3CCCO3)s2)cc1 (configuration not stated) | inactive
COc1ccc2cc(-c3nc(Cl)c4c5c(sc4n3)CC(C)CC5)c(=O)oc2c1 (configuration not stated) | inactive
CC(C)(C)C1C/C(=C/c2ccco2)C(=O)/C(=C/c2ccco2)C1 (configuration not stated) | 28.2 µM (active)
COc1ccccc1OCCCn1c(-c2ccc(Cl)cc2)nc2ccccc2c1=O | inactive

Structure (SMILES) | Potency
O=C(Nc1ccc(C(=O)OCc2cc(=O)n3nc(C4CC4)sc3n2)cc1)c1ccc(F)cc1 | inactive
COc1ccc(N(CC(=O)NCCc2ccc(Cl)cc2)S(=O)(=O)c2c(C)nn(C)c2C)cc1 | inactive
CCCCOc1ccc(CNC(=O)c2ccc3c(c2)N(C)C(=O)C2CCCCN32)cc1 (configuration not stated) | inactive
Cc1cc(C)c(NC(=O)CCc2c(C)nc3c(c(C)nn3C(C)(C)C)c2C)c(C)c1 | inactive
CCOc1ccc(NC(=O)CCC(=O)N2CC(C)Oc3ccc(C)cc32)cc1 (configuration not stated) | inactive
COc1cc(-c2noc(-c3ccc(N4CCCC4)c([N+](=O)[O-])c3)n2)cc(OC)c1OC | inactive
COc1cc2c(=O)c(S(=O)(=O)c3ccc(C(C)C)cc3)cn(Cc3ccccc3C)c2cc1OC | inactive
Cc1ccc(-n2c(=O)c3cccnc3n2CC(=O)NCc2ccc(F)cc2)cc1C | inactive
CC1CCN(c2nc3ccc(C(=O)N4CCN(c5ccccc5)CC4)cc3s2)CC1 | inactive
Cc1oc2ccc(O)c(CN3CCCCC3)c2c1C(=O)Nc1cccc(C(F)(F)F)c1 | inactive
Cc1cc(C(=O)OCC(=O)NCc2ccco2)c(C)n1-c1ccccc1 | 14.1 µM (active)
CCOc1ccc(NC(=O)c2ccc(NC(=O)COC(=O)c3ccc(NC(=O)CC#N)cc3)cc2)cc1 | 1.26 µM (active)
COc1cccc(CNC(=O)CN2C(=O)CCc3cc(S(=O)(=O)N4CCOCC4)ccc32)c1 | inactive
CCN1CCN(c2cc(C)c3cc(NC(=O)c4cc(Cl)ccc4OC)ccc3n2)CC1 | inactive
CCCS(=O)(=O)c1c(Nc2ccccc2C)sc(C(=O)c2ccccc2)c1N | inactive
CSc1nnc(SCc2nc3sc(C(=O)O)c(C)c3c(=O)[nH]2)s1 | 3.16 µM (active)
COc1c(Cl)cc(C(=O)N(Cc2ccccc2F)C2CCS(=O)(=O)C2)cc1Cl (configuration not stated) | inactive
COc1cccc(C(c2c(O)cc(C)n(Cc3ccco3)c2=O)N2CCN(c3ccccc3)CC2)c1 (configuration not stated) | inactive
Cc1ccccc1NC(=O)CN1C(=O)C(C)(C)c2ccccc21 | inactive
COCCn1c(SCC(=O)N2CCCCCC2)nc2c(c1=O)SCC2 | inactive
COc1ccc(C2Sc3ccccc3NC3=C2C(=O)c2ccccc23)c(OC)c1OC (configuration not stated) | inactive
COc1ccc(-c2cc(=O)c3c(O)cc(O[C@@H]4O[C@H](CO[C@@H]5O[C@@H](C)[C@H](O)[C@@H](O)[C@H]5O)[C@@H](O)[C@H](O)[C@H]4O)cc3o2)cc1O | 79.4 µM (active)
Cc1nnc(SCC(=O)Nc2ccc(S(=O)(=O)Nc3ccc(Cl)nn3)cc2)s1 | 20 µM (active)
COc1ccc(-c2nn(CC(=O)NC3CCCC3)c3c2cnc2ccc(F)cc23)cc1 | inactive
O=C(Nc1ccc2nc(SCC(=O)N3CCCc4ccccc43)sc2c1)c1ccc(F)cc1 | inactive

Structure (SMILES) | Potency
COc1ccc(N2CCN(c3nc(-c4ccccc4F)nc4ccccc34)CC2)cc1 | inactive
CCc1ccc(-n2nc(C)c3c(C)cc(=O)n(CC(=O)Nc4ccc(F)cc4C)c32)cc1 | inactive
CCOC(=O)c1sc(NC(=O)CSc2nc(O)c(Cc3ccccc3)c(=O)[nH]2)nc1C | inactive
COCCN(Cc1ccco1)C(=O)Cn1ncc2c([nH]c3ccccc32)c1=O | inactive
COc1cc(C(=O)NCCc2csc3nc(-c4ccccc4C)nn23)cc(OC)c1OC | inactive
COc1cc(NC(=O)CCn2nc(C)cc2C)cc(OC)c1OC | inactive
COc1cc(Cl)c(NC(=O)C(NS(=O)(=O)c2cccs2)C(C)C)c(OC)c1 (configuration not stated) | inactive
CC1CCCN(c2nc3c(S(=O)(=O)c4ccc(C(C)C)cc4)nnn3c3ccsc23)C1 (configuration not stated) | inactive
CC(Oc1ccccc1)C(=O)Nc1oc(-c2ccco2)c(-c2ccco2)c1C#N (configuration not stated) | 20 µM (active)
COc1ccc(S(=O)(=O)NCCSc2nnnn2-c2ccccc2)cc1 | inactive
Cc1cc(C(C)(C)C)cc(S(=O)(=O)Nc2ccc(C(=O)O)cc2)c1C | inactive
Cc1ccc(C(=O)Nc2cc3c(cc2N2CCCC2)n(C)c(=O)c(=O)n3C)cc1 | inactive
Cc1ccccc1NC(=O)c1c(NC(=O)c2ccccc2F)sc2c1CCC(C)C2 (configuration not stated) | inactive
O=C1CSC(=S)N1/N=C/c1ccc(O)c([N+](=O)[O-])c1 | 6.31 µM (active)
COc1ccc(NC(=O)/C(C#N)=C\c2cc(OC)c(OCc3ccc(C(=O)O)cc3)cc2Br)cc1 | 50.1 µM (active)
Cc1cccc(NC(c2cccc(F)c2)c2ccc3ccc(C)nc3c2O)n1 (configuration not stated) | inactive
COc1ccc(C2=CC(c3ccccc3Cl)n3nc(-c4ccc(Cl)cc4)nc3N2)cc1 (configuration not stated) | inactive
Clc1ccccc1CSc1nncn2c1cc1occc12 | inactive
CCOc1ccc(Nc2oc(/C=C/c3ccc(F)cc3)nc2C#N)cc1 | inactive
COc1ccc(-c2cc3ccc(OCc4nn[nH]n4)cc3oc2=O)cc1 | 17.8 µM (active)
Cc1ccccc1CS(=O)(=O)CC1Nc2ccc(C(=O)NCc3ccc(Cl)cc3)cc2NC1=O (configuration not stated) | inactive
CCOC(=O)c1c(SCC(=O)Nc2cccc(C)c2C)nc(=O)[nH]c1C | inactive
